Measured values from PubChem BioAssay (EPA / NIEHS).
Calls of active or inactive are those of the source. Rule for the calls: active = hit-call score of the fitted dose curve at least 0.9, where 1 is the maximum; inactive = score below 0.9.

How the values were obtained:
[1] = ATG_CRE_CIS: Attagene CIS-FACTORIAL HepG2 Assay for human cAMP Responsive Element (CRE) binding protein 3 (AID 2282926); conditions: HepG2 CRE cis-reporter, Attagene multiplexed mRNA; actives raise or lower the signal
Procedure, shortened: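 Multiplexed transcription-unit reporters transfected into HepG2; 24 h dosing; RT-PCR/capillary electrophoresis fluorescence read-out; bidirectional fit vs DMSO.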

[2] = molecular target: CCAAT/enhancer-binding protein beta (Homo sapiens) (UniProt P17676); assay: ATG_C_EBP_CIS: Attagene CIS-FACTORIAL HepG2 Assay for human CCAAT/Enhancer Binding Protein (C/EBP) beta (AID 2282927); conditions: HepG2 Attagene cis-factorial transcription factor reporter; actives raise or lower the signal
Chain of CCAAT/enhancer-binding protein beta (Homo sapiens) (P17676 whole entry, looked up): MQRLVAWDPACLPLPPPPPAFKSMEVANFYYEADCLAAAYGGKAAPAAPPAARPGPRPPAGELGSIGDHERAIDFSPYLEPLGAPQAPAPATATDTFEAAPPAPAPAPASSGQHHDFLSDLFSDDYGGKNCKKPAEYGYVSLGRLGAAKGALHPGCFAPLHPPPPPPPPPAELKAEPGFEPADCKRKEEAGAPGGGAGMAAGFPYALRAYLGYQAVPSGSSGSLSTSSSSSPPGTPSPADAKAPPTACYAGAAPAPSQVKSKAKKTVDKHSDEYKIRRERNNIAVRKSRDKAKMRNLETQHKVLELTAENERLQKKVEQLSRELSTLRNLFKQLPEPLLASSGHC
Procedure, shortened: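 RT-PCR/capillary electrophoresis fluorescence of reporter mRNA, 24 h post-dose, in HepG2 cells carrying transfected cis-promoter reporter units. Bidirectional curve fitting against DMSO baseline captures gain or loss of signal.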

[3] = ATG_DR4_LXR_CIS: Attagene CIS-FACTORIAL HepG2 Assay for human Liver X Receptor (LXR), DR4 submotif (AID 2282929); conditions: HepG2 Attagene DR4 cis-reporter, mRNA transcription; actives raise or lower the signal
Procedure, shortened: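 Cells were transfected with multiple reporter transcription units, exposed to chemicals for 24 hours, then lysed for RNA. Reporter mRNA induction was measured by RT-PCR with capillary electrophoresis detection and fitted in both directions relative to DMSO.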

[4] = ATG_AP_1_CIS: Attagene CIS-FACTORIAL HepG2 Assay for human Activator Protein 1 (AP-1) (AID 2282931); conditions: HepG2 Attagene cis-factorial AP-1 reporter mRNA; actives raise or lower the signal
Procedure, shortened: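 Endogenous transcription-factor activity in human HepG2 liver cells is read through a cis-promoter reporter transcript, sampled 24 h after dosing. Detection uses RT-PCR with capillary electrophoresis; values come from bidirectional fitting relative to DMSO.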

[5] = ATG_AP_2_CIS: Attagene CIS-FACTORIAL HepG2 Assay for human Activator Protein 2 (AP-2) (AID 2282932); conditions: HepG2 AP-2 cis-reporter, Attagene transcription factor profiling; actives raise or lower the signal
Procedure, shortened: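 HepG2 cells were transiently transfected with multiple cis-promoter reporter transcription units and dosed for 24 h. Reporter mRNA was measured by RT-PCR with capillary electrophoresis fluorescence; bidirectional fits relative to DMSO baseline.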

[6] = ATG_BRE_CIS: Attagene CIS-FACTORIAL HepG2 Assay for human Bone Morphogenetic Protein (BMP) Response Element (BRE) (AID 2282933); conditions: HepG2 BMP response element reporter, Attagene transcription factor profiling; actives raise or lower the signal
Procedure, shortened: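 A HepG2 multiplex reporter system measured inducible reporter mRNA 24 h post-dosing. Detection: RT-PCR, 6-FAM primer extension, HpaI digestion, capillary electrophoresis. Activity fitted bidirectionally relative to DMSO.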

[7] = molecular target: Retinoic acid receptor alpha (Homo sapiens) (UniProt P10276); assay: ATG_DR5_RAR_CIS: Attagene CIS-FACTORIAL HepG2 Assay for human Retinoic Acid Receptor Alpha (RARE), DR5 submotif (AID 2282934); conditions: HepG2 Attagene cis-factorial RARE DR5 reporter, mRNA; actives raise or lower the signal;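 for AC50: reporter responds to endogenous RAR alpha beta and gamma in HepG2 not RARA alone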
Chain of Retinoic acid receptor alpha (Homo sapiens) (P10276 whole entry, looked up): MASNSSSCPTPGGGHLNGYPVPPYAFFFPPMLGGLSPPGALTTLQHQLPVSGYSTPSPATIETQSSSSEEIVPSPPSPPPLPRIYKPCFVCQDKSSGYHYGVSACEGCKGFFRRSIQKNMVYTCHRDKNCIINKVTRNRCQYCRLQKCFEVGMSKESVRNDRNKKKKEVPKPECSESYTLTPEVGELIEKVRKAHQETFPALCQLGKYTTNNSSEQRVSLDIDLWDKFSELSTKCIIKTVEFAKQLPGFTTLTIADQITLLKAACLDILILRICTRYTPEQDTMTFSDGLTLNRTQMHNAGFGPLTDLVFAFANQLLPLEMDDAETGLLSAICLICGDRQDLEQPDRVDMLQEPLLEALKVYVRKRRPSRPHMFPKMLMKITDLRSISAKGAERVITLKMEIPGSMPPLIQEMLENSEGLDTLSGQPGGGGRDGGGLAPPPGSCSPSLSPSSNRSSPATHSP
Procedure, shortened: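 HepG2 cells transiently transfected with multiplexed reporter units under cis (DR5 RARE) promoters, so endogenous transcription factor activity is measured. After 24 h compound exposure, reporter mRNA is quantified by RT-PCR with fluorescent labelling and capillary electrophoresis; bidirectional fitting versus DMSO.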

[8] = molecular target: Transcription factor E2F1 (Homo sapiens) (UniProt Q01094); assay: ATG_E2F_CIS: Attagene CIS-FACTORIAL HepG2 Assay for human E2F Transcription Factor 1 (AID 2282935); conditions: HepG2 Attagene cis-reporter, E2F reporter RNA transcripts; actives raise or lower the signal
Chain of Transcription factor E2F1 (Homo sapiens) (Q01094 whole entry, looked up): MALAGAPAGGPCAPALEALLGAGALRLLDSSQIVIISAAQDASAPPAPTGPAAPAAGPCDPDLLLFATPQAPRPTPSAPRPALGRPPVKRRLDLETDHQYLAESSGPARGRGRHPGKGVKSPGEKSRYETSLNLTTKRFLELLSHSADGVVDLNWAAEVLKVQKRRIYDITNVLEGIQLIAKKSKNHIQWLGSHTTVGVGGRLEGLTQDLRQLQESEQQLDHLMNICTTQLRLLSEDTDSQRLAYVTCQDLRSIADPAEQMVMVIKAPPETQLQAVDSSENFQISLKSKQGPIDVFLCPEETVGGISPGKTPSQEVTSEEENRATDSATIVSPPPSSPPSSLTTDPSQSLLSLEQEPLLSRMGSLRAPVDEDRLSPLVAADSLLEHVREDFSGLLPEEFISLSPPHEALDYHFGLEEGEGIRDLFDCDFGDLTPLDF
Procedure, shortened: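 HepG2 cells transiently transfected with multiplexed cis-element reporter units, dosed for 24 h. Reporter mRNA measured by RT-PCR, 6-FAM primer-extension labeling, HpaI digestion and capillary electrophoresis; bidirectional fit versus DMSO baseline.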

[9] = ATG_M_61_CIS: Attagene CIS-FACTORIAL HepG2 Assay for M61 Transcription Factor (Internal Marker) (AID 2282937); conditions: HepG2 Attagene CIS-FACTORIAL M61 internal marker reporter; actives raise or lower the signal
Procedure, shortened: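 Cells were transfected with reporter units under cis-regulatory promoters, treated with chemicals for 24 h, then lysed for RNA. Reporter transcripts were quantified by RT-PCR and capillary electrophoresis, and activity was fitted bidirectionally against DMSO.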

[10] = ATG_EGR_CIS: Attagene CIS-FACTORIAL HepG2 Assay for human Early Growth Response 1 (EGR1) (AID 2282938); conditions: HepG2 Attagene CIS-FACTORIAL EGR reporter mRNA; actives raise or lower the signal
Procedure, shortened: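 Endogenous TF activity in HepG2 liver cells was gauged through cis-promoter reporter constructs transiently transfected. After 24 h dosing, reporter mRNA was quantified by RT-PCR and capillary electrophoresis, and curves fitted in both directions versus DMSO.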

[11] = ATG_M_19_CIS: Attagene CIS-FACTORIAL HepG2 Assay for M19 Transcription Factor (Internal Marker) (AID 2282939); conditions: HepG2 Attagene CIS-FACTORIAL M19 internal marker reporter; actives raise or lower the signal
Procedure, shortened: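 Chemical-treated HepG2 (24 h) with MRTU constructs; reporter transcripts detected by fluorescent RT-PCR fragment analysis on capillary electrophoresis. Internal background marker, DMSO as baseline.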

[12] = ATG_ERE_CIS: Attagene CIS-FACTORIAL HepG2 Assay for Estrogen Response Element (ERE) (AID 2282940); conditions: HepG2 ERE cis-reporter, Attagene RNA transcript; actives raise or lower the signal
Procedure, shortened: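 Human liver cells (HepG2) bearing transiently transfected, promoter-regulated reporter units were exposed 24 h. Reporter mRNA induction was detected by capillary electrophoresis of labelled RT-PCR products and fitted bidirectionally to DMSO.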

[13] = molecular target: Hepatocyte nuclear factor 3-beta (Homo sapiens) (UniProt Q9Y261); assay: ATG_FoxA2_CIS: Attagene CIS-FACTORIAL HepG2 Assay for human Forkhead box A2 (FOXA2) (AID 2282942); conditions: HepG2 cis-reporter transcription factor activity, 24 h; actives raise or lower the signal
Chain of Hepatocyte nuclear factor 3-beta (Homo sapiens) (Q9Y261 whole entry, looked up): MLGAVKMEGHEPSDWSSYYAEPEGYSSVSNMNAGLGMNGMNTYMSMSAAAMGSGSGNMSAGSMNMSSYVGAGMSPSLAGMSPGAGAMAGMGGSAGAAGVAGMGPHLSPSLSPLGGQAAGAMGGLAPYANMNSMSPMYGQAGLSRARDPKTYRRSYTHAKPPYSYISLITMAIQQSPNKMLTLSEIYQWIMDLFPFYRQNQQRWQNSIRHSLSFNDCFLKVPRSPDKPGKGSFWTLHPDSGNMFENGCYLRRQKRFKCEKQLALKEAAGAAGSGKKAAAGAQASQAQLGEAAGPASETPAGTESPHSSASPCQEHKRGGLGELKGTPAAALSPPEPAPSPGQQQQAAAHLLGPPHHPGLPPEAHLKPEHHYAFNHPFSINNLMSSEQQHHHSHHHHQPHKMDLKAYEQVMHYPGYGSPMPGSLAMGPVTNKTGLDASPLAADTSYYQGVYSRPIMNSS
Procedure, shortened: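 Endogenous transcription factor activity was read in HepG2 cells carrying transiently transfected cis-promoter reporter units. After 24 h dosing, reporter mRNA was quantified by RT-PCR and capillary electrophoresis, and values fitted bidirectionally versus DMSO.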

[14] = ATG_FoxO_CIS: Attagene CIS-FACTORIAL HepG2 Assay for human Forkhead box O (FoxO) (AID 2282943); conditions: HepG2 Attagene cis-reporter, FoxO element, mRNA; actives raise or lower the signal
Procedure, shortened: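 HepG2 cells transiently transfected with cis-promoter-driven multiple reporter transcription units; 24 h after chemical dosing, reporter mRNA quantified by RT-PCR, fluorescent primer extension, HpaI digestion and capillary electrophoresis. Bidirectional fitting versus DMSO baseline.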

[15] = ATG_GATA_CIS: Attagene CIS-FACTORIAL HepG2 Assay for human GATA Binding Protein (AID 2282944); conditions: HepG2 GATA cis-element reporter, Attagene multiplex mRNA; actives raise or lower the signal
Procedure, shortened: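 Transfected cis-reporter HepG2 cells were treated with chemicals for 24 hours. Total RNA was then converted to cDNA, amplified with reporter-specific primers and analysed by fluorescent capillary electrophoresis, using DMSO-treated wells as baseline.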

[16] = ATG_GLI_CIS: Attagene CIS-FACTORIAL HepG2 Assay for human Zinc Finger Protein GLI1 (AID 2282945); conditions: HepG2, Attagene cis-factorial reporter mRNA, GLI element; actives raise or lower the signal
Procedure, shortened: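 HepG2 cells transiently transfected with cis-promoter multiplexed reporter units report endogenous transcription factor activity. After 24 h chemical exposure, reporter mRNA was quantified by RT-PCR, 6-FAM labelling, HpaI digestion and capillary electrophoresis, with bidirectional fitting against DMSO.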

[17] = ATG_CMV_CIS: Attagene CIS-FACTORIAL HepG2 Assay for human CMV (Internal Marker) (AID 2282928); conditions: HepG2 CMV promoter reporter, transcription factor profiling; actives raise or lower the signal;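 note: endpoint acts as a background internal control marker rather than a target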
Procedure, shortened: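 HepG2 cells transiently transfected with multiple cis-regulated reporter units; 24 h compound exposure. Reporter mRNA quantified by RT-PCR, 6-FAM primer-extension labeling, HpaI digestion and capillary electrophoresis; bidirectional fitting against DMSO baseline.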

[18] = molecular target: Aryl hydrocarbon receptor (Homo sapiens) (UniProt P35869); assay: ATG_Ahr_CIS: Attagene CIS-FACTORIAL HepG2 Assay for human Aryl Hydrocarbon Receptor (Ahr) (AID 2282930); conditions: HepG2 AhR cis-factorial reporter transcription; actives raise or lower the signal
Chain of Aryl hydrocarbon receptor (Homo sapiens) (P35869 whole entry, looked up): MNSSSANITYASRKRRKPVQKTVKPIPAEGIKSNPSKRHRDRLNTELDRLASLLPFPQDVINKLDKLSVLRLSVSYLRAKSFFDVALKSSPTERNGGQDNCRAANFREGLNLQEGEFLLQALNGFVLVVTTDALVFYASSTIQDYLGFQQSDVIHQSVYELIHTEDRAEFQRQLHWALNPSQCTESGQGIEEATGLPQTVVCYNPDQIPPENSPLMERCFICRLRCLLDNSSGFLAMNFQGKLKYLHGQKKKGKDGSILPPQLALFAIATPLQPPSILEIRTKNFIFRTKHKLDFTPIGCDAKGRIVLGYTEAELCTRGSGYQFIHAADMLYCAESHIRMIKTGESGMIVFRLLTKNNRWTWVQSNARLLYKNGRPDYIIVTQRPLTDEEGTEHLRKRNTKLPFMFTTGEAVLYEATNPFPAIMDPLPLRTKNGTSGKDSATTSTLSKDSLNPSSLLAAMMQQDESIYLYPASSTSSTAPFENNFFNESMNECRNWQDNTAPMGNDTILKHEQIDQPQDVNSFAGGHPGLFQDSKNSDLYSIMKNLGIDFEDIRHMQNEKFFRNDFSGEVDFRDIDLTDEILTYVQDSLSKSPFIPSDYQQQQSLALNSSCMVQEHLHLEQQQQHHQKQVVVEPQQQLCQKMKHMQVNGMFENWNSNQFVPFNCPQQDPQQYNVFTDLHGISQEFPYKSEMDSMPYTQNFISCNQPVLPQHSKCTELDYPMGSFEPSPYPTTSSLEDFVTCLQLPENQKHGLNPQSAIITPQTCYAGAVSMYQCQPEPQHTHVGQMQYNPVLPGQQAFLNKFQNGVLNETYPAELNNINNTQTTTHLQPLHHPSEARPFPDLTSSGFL
Procedure, shortened: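 HepG2 cells transiently transfected with cis-element-driven multiplexed reporter transcription units; endogenous transcription factor activity measured as reporter mRNA 24 h after dosing. RT-PCR, 6-FAM labelling, HpaI digestion, capillary electrophoresis; bidirectional fitting versus DMSO baseline.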

[19] = ATG_Ets_CIS: Attagene CIS-FACTORIAL HepG2 Assay for human Erythroblast Transformation Specific (ETS) (AID 2282941); conditions: HepG2 ETS cis-reporter transcription, actives raise or lower the signal
Procedure, shortened: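 HepG2 cells transiently transfected with cis-promoter reporter transcription units were dosed for 24 h; reporter mRNA was measured by RT-PCR, 6-FAM primer extension, HpaI digestion and capillary electrophoresis, with bidirectional fitting against DMSO baseline.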

[20] = ATG_E_Box_CIS: Attagene CIS-FACTORIAL HepG2 Assay for human Enhancer Box (E-box) (AID 2282936); conditions: HepG2 E-box cis-reporter transcription, actives raise or lower the signal
Procedure, shortened: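 HepG2 cells transiently transfected with multiplexed cis-element reporter units sensing endogenous transcription factor activity; 24 h compound exposure. Reporter mRNA measured by RT-PCR, 6-FAM primer extension, HpaI digestion and capillary electrophoresis; bidirectional fit versus DMSO.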

Measured: AC50

CCOC(=O)Cc1cccc2ccccc12
active: [7] 39.5 µM
not listed: [17] | [18] | [19] | [20]
inactive: all other assays above

CCN(CC)c1ccc(C(=O)c2ccccc2C(=O)O)c(O)c1
not listed: [3] | [4] | [20]
inactive: all other assays above

CCCCC(CC)COCC1CO1 (stereo not drawn)
not listed: [7] | [15] | [17]
inactive: all other assays above

CCCCCC(C)O (stereo not drawn)
not listed: [4] | [5] | [7] | [17]
inactive: all other assays above

O=[N+]([O-])c1ccc(CO)cc1
not listed: [3] | [4] | [17]
inactive: all other assays above

c1cc(N(CC2CO2)CC2CO2)ccc1OCC1CO1 (stereo not drawn)
active: [1] 12.6 µM | [17] 91.5 µM | [5] 25.8 µM | [7] 83.1 µM | [10] 38.7 µM | [16] 140 µM
not listed: [3] | [18]
inactive: all other assays above

CCOC(=O)NNc1nncc2ccccc12
active: [12] 60 µM
not listed: [5] | [16] | [17]
inactive: all other assays above
